A selection: hits, their analogues and other compounds. The true share with any hit is near 3.4%.
NRP1-CendR mod = modulators of CendR peptide binding to NRP-1, primary screen, biochemical, fluorescence polarization, uHTS. FAM-RPARPAR peptide binding to NRP-1. Neuropilin-1 (Homo sapiens), O14786. inhibition, % at 25 µM. 360,000 tested, 0.85% active;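 active = inhibition or corrected inhibition above about 18%, plus a signal ratio from 0.5 to 1.5, limit read from the data, passing the limit was not always enough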
ADAM17 inh = ADAM17 inhibitors, primary screen, biochemical, QFRET. Disintegrin and metalloproteinase domain-containing protein 17 (Homo sapiens), P78536. inhibition, % at 6.95 µM. 370,000 tested, 0.83% active. recombinant ADAM17, EDANS/DABCYL FRET peptide cleavage;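 active = inhibition above the mean of compounds lying between control limits plus 3 SD, set per campaign, cut at about 8.5% in these data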;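 also: 0% = DMSO-only wells as the low control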
Target sequence (P78536 215-824 limits assumed): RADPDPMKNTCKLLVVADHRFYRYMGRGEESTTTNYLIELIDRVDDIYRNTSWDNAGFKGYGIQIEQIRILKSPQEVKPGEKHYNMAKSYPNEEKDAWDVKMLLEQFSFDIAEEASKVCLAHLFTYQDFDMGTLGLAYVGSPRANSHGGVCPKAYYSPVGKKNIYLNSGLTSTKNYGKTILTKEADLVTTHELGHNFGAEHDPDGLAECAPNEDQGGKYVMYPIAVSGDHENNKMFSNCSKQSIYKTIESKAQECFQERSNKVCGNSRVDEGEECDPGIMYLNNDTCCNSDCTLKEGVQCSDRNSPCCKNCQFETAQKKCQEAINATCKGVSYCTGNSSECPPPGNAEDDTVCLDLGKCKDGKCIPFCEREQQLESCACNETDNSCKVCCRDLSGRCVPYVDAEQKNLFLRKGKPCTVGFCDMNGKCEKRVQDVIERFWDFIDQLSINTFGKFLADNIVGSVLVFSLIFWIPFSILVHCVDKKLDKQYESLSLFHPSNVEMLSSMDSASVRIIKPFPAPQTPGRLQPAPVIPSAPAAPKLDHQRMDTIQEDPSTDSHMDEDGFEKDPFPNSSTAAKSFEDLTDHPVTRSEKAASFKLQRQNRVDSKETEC
KLK7 zymogen act = proKLK7 zymogen activators, primary screen, biochemical, fluorescence intensity | Kallikrein-7 (Homo sapiens), P49862 | purified proKLK7, EDANS-DABCYL substrate fluorescence; 100% is mature enzyme control, 0% vehicle | activation, % at 7 µM | 370,000 tested, 0.9% active | AID 652039, 2013;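 active = activation above the mean of all tested compounds plus 3 SD, computed per campaign excluding outliers beyond control limits, cut at about 13% in these data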
ADAM10 inh = human ADAM10 inhibitors, primary screen, biochemical, QFRET, HTS | AID 720582, 2013 | recombinant ADAM10, EDANS/DABCYL FRET peptide cleavage, 3 h | inhibition, % at 7 µM | 370,000 tested, 0.62% active;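 active = inhibition above a per-campaign cutoff equal to the mean of compounds falling between control-based bounds plus 3 SD, cut at about 20% in these data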;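 also: 0% = DMSO wells while the 100% control is not disclosed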
sPLA2-III inh = human group III sPLA2 inhibitors, primary screen, biochemical, QFRET, BODIPY PC-A2 liposome substrate; Group 3 secretory phospholipase A2 (Homo sapiens), Q9NZ20; QFRET BODIPY PC-A2 liposome hydrolysis, fluorescence; inhibition, % at 12.2 µM; 370,000 tested, 0.56% active;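 active = inhibition above mean plus 3 SD of compounds lying within the high and low control bounds, cut at about 19% in these data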;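 also: 0% = median of test compound wells and 100% = no enzyme DMSO wells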
ADAM10 confirm = human ADAM10 inhibitors, confirmation, biochemical, QFRET, triplicate | AID 743208, 2013 | inhibition, % at 6.95 µM | shares compounds with ADAM10 inh | ADAM10 QFRET peptide cleavage, EDANS fluorescence | 2,100 tested, 1% active;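 active = inhibition above about 20% chosen separately for each screening run, limit read from the data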;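 also: 0% = DMSO wells and 100% = marimastat wells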
ADAM17 counter = ADAM17 inhibitors, counter-screen for ADAM10 exosite inhibitor project, biochemical, QFRET, high throughput; AID 743214, 2013; ADAM17 QFRET peptide cleavage, EDANS fluorescence; 2,100 tested, 0.5% active; inhibition, % at 6.95 µM; shares compounds with ADAM10 inh;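 active = mean triplicate inhibition above the solvent-only control wells' mean plus 3 SD, cut at about 12% in these data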;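 also: 0% = DMSO wells and 100% = marimastat wells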
ADAM10 counter = ADAM10 inhibitors, counter-screen for ADAM17 exosite inhibitor project, biochemical, FRET, human ADAM10; shares compounds with ADAM17 inh; inhibition, % at 6.95 µM; recombinant ADAM10, EDANS/DABCYL FRET peptide cleavage, 3 h; 2,900 tested, 47% active;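 active = mean inhibition over the triplicate runs exceeds the activity threshold set in the earlier primary screen, cut at about 20% in these data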;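 also: 0% = DMSO wells and 100% = marimastat wells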
ADAM17 confirm = ADAM17 inhibitors, hit retest, confirmation, biochemical, QFRET peptide cleavage. shares compounds with ADAM17 inh. recombinant ADAM17, EDANS/DABCYL QFRET peptide cleavage. inhibition, % at 6.95 µM. 2,900 tested, 65% active;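 active = mean inhibition across replicates above the hit cutoff set in the primary screen, cut at about 8.5% in these data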;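 also: 0% = DMSO wells and 100% = marimastat wells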
Numbers without * were called inactive; i = inactive; . = no result given.

SMILES	NRP1-CendR mod	ADAM17 inh	KLK7 zymogen act	ADAM10 inh	sPLA2-III inh	ADAM10 confirm	ADAM17 counter	ADAM10 counter	ADAM17 confirm
COC(=O)[C@]12C[C@H](CC(=O)NCc3cccc(C(F)(F)F)c3)C(=O)N(Cc3ccco3)C1=C[C@H](C(C)(C)C)O[C@@H]2C	.	10.0*	0	22*	-5	6	1	42*	21*
COc1ccc(C)cc1NC(=O)C(Sc1nnc(-c2ccncc2)n1-c1ccc(Cl)cc1)c1ccccc1 (stereo not given)	15	11*	0	25*	-26	3	2	31*	22*
C=CC[C@H](CC(=O)N[C@H](CO)Cc1ccccc1)C(=O)N[C@@H](COC(=O)[C@@H](CC=C)CC(=O)OC(C)(C)C)Cc1c[nH]c2ccccc12	-1	8	0	19	-86	.	.	.	.
CCOc1ccc(-c2cc(C(=O)NCc3ccc(C(F)(F)F)cc3)[nH]n2)c(C)c1	-10	0	0	-6	1	.	.	.	.
C=CC[C@@H](CC(=O)N(CCO)Cc1ccccc1)C(=O)NC[C@H](OC(=O)[C@@H](CC=C)Cc1ccc(F)cc1)c1ccccc1	-4	13*	1	26*	-40	7	2	34*	19*
C=CCC[C@H](Cc1ccc(F)cc1)C(=O)OC[C@H](Cc1c[nH]c2ccccc12)NC(=O)[C@@H](CC=C)CC(=O)N[C@H](CO)Cc1ccccc1	18	12*	0	30*	-106	13	3	38*	22*
NNC(=O)c1ccc2nc(-c3ccc(Br)cc3)cn2c1	-15	-15	5	-76	-2	.	.	.	.
Cc1noc(C)c1COc1ccccc1C(=O)N(C)CC(=O)Nc1ccc(Cl)c(Cl)c1	-6	9.9*	0	23*	-39	3	0	32*	13*
COCc1[nH]nc2c1C(c1cccc(C(F)(F)F)c1)N(c1ccccc1)C2=O (stereo not given)	.	-5	0	-8	-3	.	.	.	.
CCOC(=O)c1cc(-c2ccccc2C)nn1CC1CC(c2ccc(OC)cc2)=NO1 (stereo not given)	21	10*	1	21*	-2	5	1	18	10*
COc1ccc(-c2cc3ccc(OCC(C)=O)cc3oc2=O)cc1OC	12	-8	0	-27	4	.	.	.	.
Cc1cc(N2CCNC[C@H]2C)ccc1N1CCN(Cc2ccccc2)[C@@H](C)C1	.	-5	-1	-10	13	.	.	.	.
O=C(CN1CCOCC1)Nc1ccccc1C(=O)O	-6	2	0	1	4	.	.	.	.
O=S(=O)(Nc1ccccc1)c1ccc(Oc2ncc(C(F)(F)F)cc2Cl)cc1	13	12*	0	29*	-28	5	2	35*	19*
COc1ccc(OC)c(NC(=S)NCCC(c2ccccc2)c2ccccc2)c1	14	8.7*	0	21*	-17	7	2	23*	22*
CCOc1ccc(S(=O)(=O)N(CC(=O)Nc2cc(C)on2)Cc2ccccc2Cl)cc1	4	16*	1	29*	-20	1	1	13	8
CCOc1ccc(-c2[nH]ncc2Oc2ccccc2OC)c(O)c1	11	9.6*	0	21*	-63	4	2	30*	15*
CCc1ccc(NC(=O)c2ccc(F)c(S(=O)(=O)NCC3COc4ccccc4O3)c2)cc1 (stereo not given)	0	13*	1	29*	-34	12	4	43*	19*
COc1ccc(N2CC(C)Cn3c2nc2c3c(=O)n(CCN3CCOCC3)c(=O)n2C)cc1 (stereo not given)	-3	-3	0	-10	13	.	.	.	.
COC(=O)c1c(-c2ccc(C)cc2)csc1NC(=O)Cc1ccc(OC)c(OC)c1	-22	1	0	3	-8	.	.	.	.
COc1cc2cnncc2cc1OC	-3	-3	0	-9	3	.	.	.	.
COCCN=c1scc(-c2cc(OC)ccc2OC)n1/N=C/c1c[nH]c2ccccc12	-4	11*	1	20*	-31	17	7	16	12*
COc1ccc(CNC(=O)CN(Cc2ccc(Cl)cc2)S(=O)(=O)c2ccccc2)cc1	0	18*	0	24*	-15	1	0	19	14*
Cc1ccc(S(=O)(=O)Nc2ccc(N(C)C)cc2)cc1	-7	3	1	-17	10	.	.	.	.
Nc1c(C(=O)NCC2CCCO2)c2nc3ccccc3nc2n1-c1ccccc1 (stereo not given)	-6	i	-34	i	-7	.	.	.	.
C=CC[C@@H](CC(=O)N[C@@H](CO)Cc1ccccc1)C(=O)N[C@H](COC(=O)[C@@H](CC=C)CC(=O)OC(C)(C)C)Cc1c[nH]c2ccccc12	8	8.7*	1	26*	-101	4	0	39*	18*
COc1cc(NC(=O)C2CCCN(S(=O)(=O)c3ccc(Br)s3)C2)cc(OC)c1 (stereo not given)	.	7	0	5	-13	.	.	.	.
O=C(Nc1ccc(C(O)(C(F)(F)F)C(F)(F)F)cc1)c1ccc(Cl)c([N+](=O)[O-])c1	1	16*	0	34*	-23	4	2	49*	22*

Screening data deposited in PubChem by several laboratories.
